Hit rate of the full screen: of about 310,000 compounds, about 2,600 (0.84%) were called active.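 Rule for the calls: active = B-score over 3 SD under the library average, and starting fluorescence ratio not unusually high; inactive = the rest.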 This excerpt belongs to a sample that is enriched for actives.
Each molecule was assayed against High affinity choline transporter 1 (Homo sapiens) (UniProt Q9GZV3) (assay: inhibitors of human choline transporter CHT (AID 488975;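 for B-score: choline stimulus applied at its EC90 after an EC20 pre-addition; B-score computed on integrated fluorescence ratio after choline addition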)). Conditions: CHT-expressing cells, membrane potential dye, choline response, at 10 µM; active compounds read low.
High affinity choline transporter 1 (Homo sapiens), sequence (Q9GZV3 whole entry, looked up): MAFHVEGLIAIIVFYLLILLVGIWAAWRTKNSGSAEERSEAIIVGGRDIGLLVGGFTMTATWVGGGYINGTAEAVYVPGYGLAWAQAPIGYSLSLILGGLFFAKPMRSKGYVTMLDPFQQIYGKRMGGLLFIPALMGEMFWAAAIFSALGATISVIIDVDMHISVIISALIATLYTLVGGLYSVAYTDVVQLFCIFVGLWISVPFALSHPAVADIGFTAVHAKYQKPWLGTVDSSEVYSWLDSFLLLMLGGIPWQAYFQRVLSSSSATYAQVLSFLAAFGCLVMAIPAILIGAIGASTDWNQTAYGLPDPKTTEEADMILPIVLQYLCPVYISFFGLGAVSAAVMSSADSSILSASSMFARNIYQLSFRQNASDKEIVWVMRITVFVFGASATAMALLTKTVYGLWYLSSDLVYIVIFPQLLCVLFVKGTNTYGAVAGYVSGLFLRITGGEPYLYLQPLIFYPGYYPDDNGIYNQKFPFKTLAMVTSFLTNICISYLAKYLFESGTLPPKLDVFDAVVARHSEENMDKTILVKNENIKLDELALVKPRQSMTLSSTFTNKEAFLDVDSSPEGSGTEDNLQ

Row | SMILES | B-score
1 | Cc1cc(NC(=O)C(C)SCC(=O)Nc2ccccc2N2CCCCC2)no1 (configuration not stated) | inactive
2 | CC(C)CN(C(=O)COC(=O)c1ccc2ccccc2c1)c1c(N)n(Cc2ccccc2)c(=O)[nH]c1=O | inactive
3 | O=C(O)c1ccc(/C=N/NC(=O)c2ccc(Br)cc2)cc1 | inactive
4 | O=S(=O)(c1cccc(-c2cn3ccccc3n2)c1)N1CCCC1 | inactive
5 | CCn1c(=O)cc(O)c2ccccc21 | inactive
6 | CCOC(=O)C1(CCOC)CCN(Cc2ccc(C(=O)OC)cc2)CC1 | -7.63 (active)
7 | COc1ccc(NS(=O)(=O)c2ccc(C)c(C(=O)N(C)Cc3ccc(OC)cc3OC)c2)cc1 | inactive
8 | CCOC(=O)NC(=O)/C(C#N)=C\c1ccccc1 | inactive
9 | CCOC(=O)c1nnn2c3ccccc3c(=O)n(C)c12 | inactive
10 | CC(=O)c1ccc(NC(=O)C2CCCN2S(=O)(=O)c2cccs2)cc1 (configuration not stated) | inactive
11 | Cc1cc(NS(=O)(=O)c2ccc(NC(=O)C(C)Oc3cccc(C)c3C)cc2)nc(C)n1 (configuration not stated) | -9.11 (active)
12 | O=C1[C@H]2[C@@H](c3ccc(Cl)cc3)N3C(=O)N(c4cccc(F)c4)C(=O)[C@@]3(Cc3ccccc3)[C@H]2C(=O)N1C1CCCCC1 | inactive
13 | O=C(NCC(c1ccco1)N1CCc2ccccc21)c1cccc(F)c1 (configuration not stated) | inactive
14 | CC(C)(C)NC(=O)NC(=O)CN1CCC(Cc2ccccc2)CC1 | -7.19 (active)
15 | COCCNC(=O)c1ccc(Cn2c(SCC(=O)NCC3CCCO3)nc3ccc(Br)cc3c2=O)cc1 (configuration not stated) | inactive
16 | CC(C)CC(=O)Nc1nnc(S(=O)(=O)N(C)c2ccc(Cl)cc2)s1 | inactive
17 | CN(/N=C/c1ccccc1)C(=S)c1ccccc1 | inactive
18 | O=C1Nc2ccccc2C12Nc1ccccc1S2 (configuration not stated) | inactive
19 | Cc1ccc(S(=O)(=O)NCCC(=O)NC2CCN(Cc3ccccc3)CC2)cc1 | inactive
20 | CCCCn1c(SCC(=O)NCC2CCCO2)nc2ccc(N3CCOCC3)cc2c1=O (configuration not stated) | -5.48 (active)
21 | O=S(=O)(c1ccccc1)N1CCC(c2ccccc2)CC1 | inactive
22 | Cc1cccc(-n2ncc(Cl)c(Cl)c2=O)c1 | -6.46 (active)
23 | CC(=O)Nc1nc2c(s1)C(=O)NCC(C)(C)C2 | -5.07 (active)

Row | SMILES | B-score
24 | CN(c1cccc(NC(=O)c2ccc(CN3CCc4ccccc4C3)cc2)c1)S(C)(=O)=O | inactive
25 | COc1ccccc1OCCCCCCN1CCN(C)CC1 | inactive
26 | Cc1nc2ccccc2c(=O)n1-c1ccc(NS(=O)(=O)c2ccc(F)cc2F)cc1 | inactive
27 | CCCCN(C(=O)CCNC(=O)NC12CC3CC(CC(C3)C1)C2)c1c(N)n(CCCC)c(=O)[nH]c1=O | inactive
28 | COc1ccc(CNC(=O)c2ccc3oc(C(C)C)nc3c2)cc1 | inactive
29 | CCOc1ccc(S(=O)(=O)Nc2ccc(C(=O)NCCCN3CCCC3=O)cc2)cc1 | inactive
30 | CCOC(=O)C1(CCOc2ccccc2)CCN(Cc2cc(OC)cc(OC)c2)CC1 | inactive
31 | Cc1ccc(-c2nn(-c3ccccc3)cc2C(=O)NCCCN2CCCC2=O)cc1 | inactive
32 | CCOc1ccc(CCNC(=O)COC(=O)c2c(OC)cccc2OC)cc1OCC | inactive
33 | O=C(Nc1ccc(C(=O)N2CCOCC2)cc1)Nc1cccc(C(F)(F)F)c1 | inactive
34 | COc1ccc(Cl)cc1NC(=O)CN(C)C(=O)CNC(=O)C12CC3CC(CC(C3)C1)C2 | inactive
35 | Cc1cc(NS(=O)(=O)c2ccc(NC(=O)c3cccnc3)cc2)nc(C)n1 | inactive
36 | COc1cc(OC)cc(C(=O)Nc2ccc(S(=O)(=O)Nc3cc(C)on3)cc2)c1 | inactive
37 | Nc1c(C(=O)Nc2ccc3c(c2)OCCO3)nnn1Cc1ccccc1 | inactive
38 | CC(Oc1ccc2ccccc2c1)C(=O)NNC(=S)NC(=O)c1ccco1 (configuration not stated) | -5.21 (active)
39 | CN(CC(=O)Nc1cccc(F)c1)C(=O)C1=COCCO1 | inactive
40 | COc1ccc(N2C(=O)CNC2=S)cc1 | -7.99 (active)
41 | CCCc1cc(=O)[nH]c(SCC(=O)c2c(N)n(CC(C)C)c(=O)n(C)c2=O)n1 | inactive
42 | O=C(O)c1ccccc1C(=O)Nc1ccccc1[N+](=O)[O-] | inactive
43 | Cc1n[nH]c(=O)c2c(NC(=O)CSc3ccccc3F)oc(C)c12 | inactive
44 | COC(=O)c1ccccc1NC(=O)Cn1nc(C(F)(F)F)c2c1CCC2 | -5.17 (active)
45 | CCCCn1c(=O)c(C(C)=O)c(O)c2ccccc21 | inactive
46 | CCc1ccc2c(c1)C1(NN=C(c3ccccc3)S1)C(=O)N2 (configuration not stated) | -6.53 (active)

Row | SMILES | B-score
47 | COc1ccc(OC)c(NC(=O)c2cccc(S(=O)(=O)N3CCN(C(C)=O)CC3)c2)c1 | inactive
48 | Cc1ccc(S(=O)(=O)NCCC(=O)OCC(=O)N(C)c2ccccc2)cc1 | inactive
49 | Fc1ccccc1COc1cccc2cccnc12 | inactive
50 | CCCNC(=O)c1ccc(N2CCC3(CC2)CC(c2cccc(Br)c2)=NO3)c(NC(=O)c2ccco2)c1 | inactive
51 | CCCn1c(C)cc(/C=C(\C#N)C(=O)OCC(=O)N(C)c2c(N)n(Cc3ccccc3)c(=O)[nH]c2=O)c1C | inactive
52 | COc1ccc(N2C(=O)CC(SC(C)C)C2=O)cc1 (configuration not stated) | inactive
53 | COc1cc(C(=O)N2CCN(C/C=C/c3ccccc3)CC2)cc(OC)c1C | inactive
54 | Cc1csc(=O)n1CC(=O)OCC(=O)N(CC(C)C)c1c(N)n(Cc2ccccc2)c(=O)[nH]c1=O | inactive
55 | COc1ccc(CCNC(=O)C(=O)NCC2OCCN2S(=O)(=O)c2cccs2)cc1OC (configuration not stated) | inactive
56 | Cc1[nH]c2ccccc2c1C(=O)CN1CC(C)CC(C)C1 (configuration not stated) | inactive
57 | COc1ccccc1NC(=O)Nc1nc(CC(=O)Nc2ccccc2F)cs1 | inactive
58 | CN1CCN(CCCNC(=O)c2ccc(/C=C3\Oc4ccccc4N(Cc4ccc(Cl)cc4)C3=O)cc2)CC1 | -7.25 (active)
59 | Cc1cccc(Nc2nc(NCCO)nc(N3CCCC3)n2)c1 | inactive
60 | CCCN(CC(=O)Nc1ccccc1OC)C(=O)CCC(=O)c1ccc(F)cc1 | inactive
61 | COC(=O)CN1C(C)=Nc2ccc(Br)cc2C1c1ccccc1 (configuration not stated) | -5.31 (active)
62 | CC(C)c1ccc(NC(=O)C2CCCN(S(=O)(=O)c3cccnc3)C2)cc1 (configuration not stated) | inactive
63 | CC(=O)c1c(C)[nH]c(C(=O)COC(=O)CCOc2ccc(C)cc2)c1C | inactive
64 | O=C(NCCCc1ccccc1)C(=O)NCC1OCCN1S(=O)(=O)c1ccccc1 (configuration not stated) | inactive
65 | CC1CCCC(NC(=O)c2cccc(N3CCCC3=O)c2)C1C (configuration not stated) | -5.25 (active)
66 | O=C(/C=C/c1cn(-c2ccccc2)nc1-c1ccc2c(c1)OCCO2)NCCCN1CCOCC1 | -5.76 (active)
67 | COc1ccc(C(=O)O)cc1S(=O)(=O)NCc1cccnc1 | inactive

Source: PubChem BioAssay AID488975 (Johns Hopkins Ion Channel Center, 2010)
